Screening results: PubChem, National Center for Advancing Translational Sciences (NCATS)
Most compounds without a hit are left out; they make up all but 6.5% or so of the library.
HCMV inh: inhibitors of human cytomegalovirus | HFF cells, HCMV-luciferase reporter, 72 h; hits give low values | activity change, negative = inhibition, % at 57.5 µM | actives 4.5% (n = 410,000) | AID 1259415; in the data active means activity change below about -60%; inconclusive means no clear call, values can overlap the other calls; inactive means above about -39%
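HFF cells seeded 16 h at 37C, treated with compounds, infected with luciferase-reporter HCMV at MOI 1 PFU/cell; luciferase read at 72 h post infection, normalized to buffer-only and Salinomycin controls.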
MARV entry inh: blocks Marburg virus binding to or entry into cells; Marburg virus pseudotyped entry inhibition, cell reporter; Potency, µM (series often up to 37.8 µM), most hits filed as inhibitors; actives 1.8% (n = 300,000); calls by dose curve; tested in HEK293 cells
VACV Venus inh: vaccinia inhibition (Venus reporter); Vaccinia virus Venus reporter expression, fluorescence; Potency, µM (highest dose often 36.5 µM), hits mostly inhibitors; actives 0.46% (n = 330,000); calls by dose curve; tested in A549 cells; further: nearly all actives have a fitted effect of over 30% in size
VACV mCherry inh: vaccinia inhibition (mCherry reporter). Vaccinia virus mCherry reporter infection, fluorescence. Potency, µM (highest dose often 36.5 µM), usual class: inhibitors. actives 0.63% (n = 310,000). AID 720579; calls by dose curve; tested in A549 cells; further: nearly all actives have a fitted effect of over 35% in size
LASV entry inh: inhibitors of Lassa virus binding or cell entry; AID 540256; Lassa virus pseudotype entry inhibition, cell reporter; actives 1.2% (n = 300,000); Potency, µM (doses to about 37.9 µM), actives largely listed as inhibitors; calls by dose curve; tested in HEK293 cells; further: nearly all actives have a fitted effect of over 50% in size
FMDV antiviral: blocks foot and mouth disease virus | actives 1.2% (n = 410,000) | Potency, µM (doses to about 57.9 µM), hits mostly inhibitors | FMDV antiviral cell-based qHTS; calls by dose curve; tested in HEK293T cells; further: read-out not given here; nearly all actives have a fitted effect of over 45% in size
Each line names hits and unclear results; the compound was inactive in the other large screens.

O=C1NN(c2ccccc2)C(=O)/C1=C\c1cccn1-c1ccc(Cl)c([N+](=O)[O-])c1	MARV entry inh 11µM, LASV entry inh inconclusive, FMDV antiviral inconclusive
CCCCC1CN(CCNC(=O)c2ccccn2)Cc2ccccc2O1 (centres undefined)	none (no result: HCMV inh, MARV entry inh, LASV entry inh)
CCCNC1=C(C)C(=O)C2=C(C1=O)C(COC(N)=O)[C@]1(OC)C3NC3CN21 (some centres undefined)	HCMV inh -69.2, MARV entry inh 6.31µM, VACV Venus inh inconclusive, VACV mCherry inh inconclusive, LASV entry inh inconclusive
O=C(O)C1=C(O)CCCC1	none (no result: HCMV inh, VACV Venus inh, VACV mCherry inh, LASV entry inh, FMDV antiviral)
Cc1ccc(C(=O)CC2(O)C(=O)N(CCc3ccccc3)c3ccc(Cl)cc32)cc1 (centres undefined)	HCMV inh -104, VACV mCherry inh inconclusive, LASV entry inh inconclusive
CCn1c(SCC(=O)N/N=C/c2ccccc2OCC(=O)O)nnc1-c1ccccc1	none (no result: HCMV inh, MARV entry inh, VACV Venus inh, VACV mCherry inh, LASV entry inh)
COc1ccc(-c2nn(-c3ccccc3)cc2/C=N/NS(=O)(=O)c2ccccc2)cc1	MARV entry inh inconclusive
Cc1cc(NC(=O)CSc2nnc(C3COc4ccccc4O3)n2C)no1 (centres undefined)	HCMV inh -78
Cc1ccc2nc(N3CCN(c4ccccc4F)CC3)c3nnnn3c2c1	none (no result: MARV entry inh)
COc1ccc(C(=Cc2cc(OC)c(OC)cc2[N+](=O)[O-])C(=O)O)cc1	HCMV inh -99.0
Cc1c(Cl)cccc1NC(=O)C1CCCN(c2nnc(-n3c(C)ccc3C)s2)C1 (centres undefined)	none
Cc1ccc(/C=N/Nc2cc(C)nc(N3CCOCC3)n2)cc1	MARV entry inh inconclusive
CCOc1ccccc1NC(=O)c1sc2nc(-c3ccc(OC)cc3)ccc2c1N	HCMV inh -95, MARV entry inh inconclusive, LASV entry inh inconclusive
CCCCCCCCCCOC(=O)Cn1c(COc2ccccc2C)[n+](C)c2ccccc21	MARV entry inh 25µM, VACV Venus inh 28µM, VACV mCherry inh inconclusive, LASV entry inh 8.9µM, FMDV antiviral inconclusive (no result: HCMV inh)
CCOc1cc(/C=C2\SC(=S)N(N3CCOCC3)C2=O)ccc1O	none (no result: MARV entry inh, VACV Venus inh, VACV mCherry inh, LASV entry inh)
O=C(N=c1ccn(-c2nc3ccccc3nc2NS(=O)(=O)c2ccccc2)cc1)c1cccs1	MARV entry inh inconclusive
Cc1ccc(C(C)(C)C)c(OCCOCCN2CCCC2)c1	MARV entry inh 12µM, LASV entry inh inconclusive
Cc1ccc(OCC(O)C(C)NC(C)C)c2c1CCC2 (centres undefined)	MARV entry inh 16µM, VACV mCherry inh inconclusive (no result: HCMV inh, LASV entry inh)
CC(C)Oc1ccc(CNS(=O)(=O)c2ccc3c(c2)C(C)(C)C(=O)N3C)cc1	none (no result: MARV entry inh)
OC(Cc1ccc2ccccc2n1)c1c(Cl)cccc1Cl (centres undefined)	none (no result: HCMV inh, MARV entry inh, LASV entry inh, FMDV antiviral)
CN1CCN(c2ncc3ncc(=O)n(CCC#N)c3n2)CC1	none (no result: HCMV inh, MARV entry inh, VACV Venus inh, VACV mCherry inh, LASV entry inh)
CC1=C(c2ccc(C)c(C)c2)S(=O)(=O)N=C1N1CCN(c2cccc(C(F)(F)F)c2)CC1	MARV entry inh inconclusive
Cn1c(=O)c2c(nc(N3CCN(c4ccccn4)CC3)n2Cc2ccc(Cl)cc2Cl)n(C)c1=O	none
O=C(Nc1ccc(Cc2ccncc2)cc1)C1CCC(N2C(=O)C3C4C=CC(C5CC45)C3C2=O)CC1 (centres undefined)	HCMV inh -85, MARV entry inh inconclusive, LASV entry inh inconclusive, FMDV antiviral 14µM (no result: VACV Venus inh, VACV mCherry inh)
CCOC(=O)N1CCN(C(=O)C2CCN(S(=O)(=O)c3c(C)cc(C)cc3C)CC2)CC1	HCMV inh -106.8, LASV entry inh inconclusive (no result: VACV Venus inh, VACV mCherry inh)
CCOc1cc(/C=C\c2[nH]c(=O)[nH]c(=O)c2[N+](=O)[O-])ccc1OC(C)CC (centres undefined)	HCMV inh -97, FMDV antiviral 8.9µM (no result: VACV Venus inh, VACV mCherry inh)
Cc1cnc(C)c(-c2cc(F)cc3c2OC(CNC(=O)Cc2ccccc2C)C3)n1 (centres undefined)	none (no result: HCMV inh, MARV entry inh, LASV entry inh)
Fc1ccccc1N1CCN(c2c3c(nc4nncn24)CCC3)CC1	FMDV antiviral inconclusive
CCCCC(=O)NC(c1ccccc1Cl)c1c(O)ccc2ccccc12 (centres undefined)	HCMV inh inconclusive, VACV mCherry inh inconclusive, FMDV antiviral inconclusive
CC(C)C[C@@H](CN1CCC[C@@H]1CN1C(=S)NC[C@@H]1Cc1ccccc1)N1C[C@H](Cc2ccc(O)cc2)N(CC2CCCCC2)C1=S	none (no result: MARV entry inh, LASV entry inh)
Cc1ccc(S(=O)(=O)N2CCOCC2)cc1NC(=O)c1cc(-c2ccccn2)nc2ccccc12	HCMV inh -70, VACV Venus inh inconclusive, VACV mCherry inh 11µM (no result: MARV entry inh, LASV entry inh)
O=C(CSc1nnc(-c2n[nH]c3ccccc23)n1-c1ccccc1)Nc1cccc(Cl)c1	HCMV inh -73, MARV entry inh inconclusive, VACV mCherry inh inconclusive, LASV entry inh inconclusive
CSc1cccc(NC(=O)CSc2ncccc2C(=O)Oc2cccc([N+](=O)[O-])c2)c1	none
Cc1cccc(/C=N/Nc2cc(N3CCOCC3)nc(N3CCOCC3)n2)c1	MARV entry inh 1.4µM, VACV Venus inh inconclusive, VACV mCherry inh inconclusive, LASV entry inh inconclusive
Cc1cccc(CSc2nnnn2-c2ccccc2)c1	MARV entry inh inconclusive, LASV entry inh 10µM
c1ccc(C2[C@H]3CN(Cc4cccnc4)[C@H](c4ccccc4)C34CC2(c2ccccc2)C4)cc1 (some centres undefined)	FMDV antiviral inconclusive (no result: MARV entry inh, LASV entry inh)
O=C(N/N=C/c1ccc(O)cc1)c1cc(-c2ccc3c(c2)OCO3)n[nH]1	HCMV inh inconclusive, MARV entry inh 7.9µM, VACV mCherry inh inconclusive, LASV entry inh inconclusive
OC(CN1CCN(c2ccc(F)cc2)CC1)c1ccc(Cl)cc1 (centres undefined)	MARV entry inh inconclusive
Cn1c(=O)n(CCc2ccccc2)c(=O)c2c1nc1n2CCCN1CCc1ccccc1	MARV entry inh inconclusive, LASV entry inh inconclusive, FMDV antiviral inconclusive (no result: VACV mCherry inh)
CC(C)NC(=O)C1CCN(C(=O)c2cc3sccc3n2Cc2ccc(F)cc2)CC1	MARV entry inh 8.2µM, VACV Venus inh inconclusive, VACV mCherry inh inconclusive, LASV entry inh inconclusive (no result: HCMV inh, FMDV antiviral)
COc1ccc(NC(=O)C(=O)NCC(c2cccnc2)N2CCc3ccccc32)cc1OC (centres undefined)	none (no result: MARV entry inh)
CCOCCCNC(=O)/C(C#N)=C/c1cc(OC)c(O)c([N+](=O)[O-])c1	MARV entry inh inconclusive, LASV entry inh inconclusive
CCCc1nn2c(=O)cc(COC(=O)c3ccccc3NC(=O)c3ccc(Cl)cc3)nc2s1	none (no result: MARV entry inh)
CC(C)N1C(=O)S/C(=C/c2ccc(Sc3nc4ccccc4[nH]3)o2)C1=O	HCMV inh -84.9, MARV entry inh inconclusive, VACV Venus inh inconclusive, VACV mCherry inh inconclusive, LASV entry inh inconclusive, FMDV antiviral 11.2µM
CCc1cccc(N(C)C(N)=Nc2cccc3ccccc23)c1	MARV entry inh 11µM, LASV entry inh 13µM
Cc1cc(C)c2oc(C(=O)Nc3nnc(C(C)C)s3)cc(=O)c2c1	HCMV inh -66 (no result: VACV Venus inh, VACV mCherry inh)
CCc1ccc(C(=O)NC(=S)Nc2ccc(N3CCOCC3)cc2)cc1	HCMV inh -89, VACV Venus inh inconclusive, VACV mCherry inh inconclusive (no result: MARV entry inh, LASV entry inh)
